Test results: PubChem BioAssay (NCI)
About 83,000 compounds went through this panel and 20% of them were active in at least one assay; those are over-represented in the sample as a whole.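 Values shown are percent growth following 48 h exposure of cells in 96-well plates to a single concentration of compound; below 10 was considered active.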 A number with no mark means an inactive call. Active and inactive are the calls of the source.

Experiments:
Assay in all cases: NCI-60 one-dose screen, 48 h (100 = growth as untreated, 0 = no growth, -100 = all killed)
Conditions in all cases: 10 µM
K-562 leukemia = tested on: K-562 leukemia
MALME-3M melanoma = tested on: MALME-3M melanoma
MDA-MB-231 breast = tested on: MDA-MB-231 breast
RXF 393 renal = tested on: RXF 393 renal
SF-268 CNS = tested on: SF-268 CNS
SF-295 CNS = tested on: SF-295 CNS
SF-539 CNS = tested on: SF-539 CNS
UACC-257 melanoma = tested on: UACC-257 melanoma
M14 melanoma = tested on: M14 melanoma
HCT-15 colon = tested on: HCT-15 colon
HT29 colon = tested on: HT29 colon
SNB-75 CNS = tested on: SNB-75 CNS
SNB-19 CNS = tested on: SNB-19 CNS
U251 CNS = tested on: U251 CNS
PC-3 prostate = tested on: PC-3 prostate
SK-MEL-5 melanoma = tested on: SK-MEL-5 melanoma
UACC-62 melanoma = tested on: UACC-62 melanoma
LOX IMVI melanoma = tested on: LOX IMVI melanoma
SK-MEL-28 melanoma = tested on: SK-MEL-28 melanoma
SK-MEL-2 melanoma = tested on: SK-MEL-2 melanoma

SMILES | growth (K-562 leukemia) | growth (MALME-3M melanoma) | growth (MDA-MB-231 breast) | growth (RXF 393 renal) | growth (SF-268 CNS) | growth (SF-295 CNS) | growth (SF-539 CNS) | growth (UACC-257 melanoma) | growth (M14 melanoma) | growth (HCT-15 colon) | growth (HT29 colon) | growth (SNB-75 CNS) | growth (SNB-19 CNS) | growth (U251 CNS) | growth (PC-3 prostate) | growth (SK-MEL-5 melanoma) | growth (UACC-62 melanoma) | growth (LOX IMVI melanoma) | growth (SK-MEL-28 melanoma) | growth (SK-MEL-2 melanoma)
COc1ccc(-c2nc(-c3nc4ccc(Cl)cc4[nH]3)c3ccccn23)cc1 | 55.8% | -10.8% (active) | 11.8% | -54.8% (active) | -8.4% (active) | 6.74% (active) | -13.7% (active) | 49.4% | 62.3% | 62.8% | 34.7% | -89.4% (active) | 20.3% | 7.5% (active) | 55.9% | 50.7% | 82.5% | 30.4% | 12% | 41%
Cc1ccc(C(=O)N2C/C(=C/c3ccccc3)C(=O)/C(=C/c3ccccc3)C2)cc1 | 5.67% (active) | 60.3% | 53.4% | 31.3% | 66.4% | 56.1% | 87.2% | 80.1% | 18.2% | 24.5% | -17.9% (active) | 67.9% | 83% | 47% | 65.3% | 58.9% | 76.9% | -24.5% (active) | 79.8% | 80.2%
COc1cc2nc(Nc3cccc(C(=O)O)c3)nc(N)c2cc1OC | 108% | 111% | 86.8% | 106% | 95.3% | 96.4% | 97% | 97.5% | -45.1% (active) | 102% | 103% | 94.6% | 102% | 99% | 90.4% | 99.7% | 90.2% | 96.3% | 103% | –
O=C1/C(=C/c2ccc([N+](=O)[O-])o2)Oc2ccccc21 | 1.24% (active) | -40.6% (active) | -17.3% (active) | -74.9% (active) | -10.8% (active) | 79.2% | -40.7% (active) | -8.85% (active) | 13.8% | 1.63% (active) | -15.3% (active) | 74.7% | 89.4% | 47.5% | 42.8% | 55.7% | -55% (active) | -60.7% (active) | 21.5% | –
Cc1ccc(C)c(C(O)(c2cc(C)ccc2C)C2(O)CCCCC2)c1 | 87.3% | 91.7% | 96.9% | 91% | 94.2% | 95.9% | 94.6% | 102% | 98.6% | 94.5% | 90% | 95.9% | 98.8% | 90.1% | 86.8% | 99.4% | 89.7% | 86.6% | 105% | –
CCOC(=O)CCC(NC(=O)c1ccc(N)cc1)C(=O)OCC (centres undefined) | 112% | 88.2% | 126% | 129% | 99.7% | 136% | 97.6% | 101% | 91.3% | 98.7% | 99.4% | 113% | 109% | 105% | 89.8% | 105% | 103% | 100% | 105% | –
Cn1c([N+](=O)[O-])cnc1/C=C1\Oc2ccc(Cl)cc2C1=O | 1.86% (active) | -55% (active) | -22.5% (active) | -70.5% (active) | -32.1% (active) | -17.3% (active) | -50.3% (active) | -41.7% (active) | -33% (active) | -8.74% (active) | -10.1% (active) | 15.7% | -10.5% (active) | -18.2% (active) | -17.9% (active) | -92.7% (active) | -74.2% (active) | -57.5% (active) | -22.1% (active) | -42.2% (active)
C#Cc1ccc(-n2c(/C=C/c3ccc(Cl)c(F)c3)nc3ncccc3c2=O)cc1 | -8.5% (active) | -60.4% (active) | -29.8% (active) | -76.2% (active) | -61.9% (active) | -60.1% (active) | 1.03% (active) | -65.1% (active) | -9.7% (active) | 2.43% (active) | -53.5% (active) | -64.7% (active) | 22% | -53.9% (active) | 2.16% (active) | -97.5% (active) | -55.9% (active) | -57% (active) | -8.26% (active) | -60.2% (active)
CCOC(=O)N1C/C(=C/c2ccc(Cl)cc2)C(=O)/C(=C/c2ccc(Cl)cc2)C1 | 3.7% (active) | 84.9% | 68.3% | 47.4% | 52.3% | 44.2% | 98% | 94.2% | 57.1% | 34.3% | -40% (active) | 66% | 77.3% | 12.1% | 49.4% | 88.1% | 67.6% | -56.8% (active) | 105% | 84.7%
CCC(=O)N1C/C(=C/c2ccc(Cl)cc2)C(=O)/C(=C/c2ccc(Cl)cc2)C1 | 1.74% (active) | -66.2% (active) | -22% (active) | -94% (active) | -30.4% (active) | -35.8% (active) | -64.7% (active) | -40.3% (active) | -61.9% (active) | 0.422% (active) | -72.8% (active) | 20% | -19.3% (active) | -80.1% (active) | -44.1% (active) | -64.1% (active) | -74.8% (active) | -85.7% (active) | -74.2% (active) | –
COc1ccc(-c2ccc(-c3ccc(C(=N)N)cn3)o2)cc1 | 24.7% | 39.4% | 47.4% | 85.7% | 81.2% | 68.7% | 79.7% | 62.8% | 75.3% | 59.8% | 14.1% | 61.1% | 91.5% | 76.3% | 68.3% | 72.3% | 89.7% | 61.8% | 86.5% | 99.5%
COC(=O)C1(C)Cc2cc(OC(C)=O)c(OC(C)=O)cc2N1 (centres undefined) | 16% | 79.7% | 101% | 61.8% | 87.5% | 121% | 91.3% | 19% | 87.3% | 35.6% | 79.8% | 82% | 105% | 81.5% | 64.7% | 76.3% | 56.6% | 66% | 100% | –
O=C(Nc1cccc(Cl)c1)Nc1nccs1 | 85.8% | 93.5% | 93.2% | 103% | 107% | 97.6% | 88.4% | -10.8% (active) | 89.3% | 86.2% | 94.4% | 91.6% | 83.4% | 94.1% | 94.5% | 89.7% | 79.8% | 94.1% | 103% | 97.2%
Cc1cc(=O)n2nnc3c4ccccc4ccc3n12 | 24.7% | 81.2% | 71.4% | 98% | 84% | 104% | 82.3% | 81.1% | 92.4% | 51.4% | 85.4% | 102% | 94.9% | 97% | 62.5% | 88.5% | 79.9% | 89.3% | 98.2% | 113%
CCCCCCc1cc(N=Nc2ccc(S(=O)(=O)Nc3cc(C)nc(C)n3)cc2)c(O)cc1O | 93.8% | 93.1% | 111% | 118% | 110% | 98.7% | 97.1% | 102% | 94.2% | 103% | 95.6% | 91.8% | 103% | 100% | 96.2% | 98.9% | 105% | 96.2% | 115% | 90.5%
COc1cccc(-c2cc(-c3cccc(NS(C)(=O)=O)c3)nc(N)c2C#N)c1O | 17.1% | -5.49% (active) | 53.7% | 29.3% | 42.6% | -1.4% (active) | 3.03% (active) | 79.8% | 41.3% | 26.7% | 12.6% | -16.4% (active) | 42.3% | 30.9% | 16.6% | 11.9% | 52.9% | 46.6% | 76.7% | 69%
